TRHR ag: TRH receptor (human) agonism; activation, % at 2 µM; AID 493084; TRHR cells, calcium flux fluo-8, FDSS agonist mode; hit rate 0.18% among 360,000; P34981; further: 0% is about no effect
Target sequence (P34981 whole entry, looked up): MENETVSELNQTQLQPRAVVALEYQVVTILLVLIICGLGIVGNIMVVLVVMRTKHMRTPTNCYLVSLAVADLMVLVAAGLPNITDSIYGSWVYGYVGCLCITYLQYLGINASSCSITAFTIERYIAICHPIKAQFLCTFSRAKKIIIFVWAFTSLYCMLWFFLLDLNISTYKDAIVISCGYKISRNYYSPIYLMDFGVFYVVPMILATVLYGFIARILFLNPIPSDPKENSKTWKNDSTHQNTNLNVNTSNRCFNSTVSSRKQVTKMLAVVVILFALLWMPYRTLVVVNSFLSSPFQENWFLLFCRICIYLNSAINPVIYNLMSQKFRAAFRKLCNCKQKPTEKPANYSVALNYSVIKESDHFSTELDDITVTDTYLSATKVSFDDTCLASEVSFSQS
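In this calcium-flux screen, cells bearing human TRHR are dye-loaded with fluo-8, baselined for 10 cycles, then exposed to library compounds; positive kinetic calcium responses during the agonist phase mark hits, with TRH as control.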
LDHA inh: inhibitors of human lactate dehydrogenase A; P00338; purified LDHA, NADH/diaphorase-resazurin fluorescence; hits give low values; activity change, % (values are at about 110 or 230 µM); hit rate 0.15% among 480,000; in the data active means activity change below about -30%;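 further: plate controls were DMSO wells for no effect and wells without enzyme for full effect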
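Resorufin fluorescence (ex540/em590), read at 0 and 20 min after diaphorase/resazurin addition, reports the NADH left after a 5 min room-temperature reaction of 2 nM human LDH5 with 0.06 mM NADH and 0.2 mM pyruvate.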
D1 ag: agonists of human D1 dopamine receptor | activation, % at 2 µM | HEK293 T-REx D1 cells, calcium flux, agonist mode | P21728 | AID 504660 | hit rate 1% among 360,000; further: 0% is about no effect
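Tetracycline-induced HEK293 TREx D1 cells, force-coupled to calcium signalling, were dye-loaded with a no-wash calcium kit. Compound was pin-added after a 10 s baseline. Fluorescence was read kinetically at 1 cycle/s for 180 s, with calcium rises flagged as agonism.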
D1 antagonist: blocks dopamine activation of the human D1 receptor. P21728. HEK293 TREx D1 cells, calcium flux, dopamine EC80; hits give low values. activity change, negative = inhibition, % at 10 µM. hit rate 3.2% among 360,000. AID 504652; in the data active means activity change below about -30%; further: on the % scale 0 is the no-effect control and ±100 the full control effect
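Tetracycline-induced HEK293 T-REx cells with force-coupled D1 receptor were loaded with a no-wash calcium dye. Compound was added after a 10 s baseline and read kinetically for 180 s; EC80 dopamine was then added and calcium flux followed another 180 s.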
D1 potentiator: potentiators of human D1 dopamine receptor | P21728 | HEK293 TREx D1 cells, calcium flux, dopamine EC20 potentiation | potentiation, % at 10 µM | hit rate 0.036% among 360,000 | AID 504651; in the data active means potentiation above about 30%; further: 0% is about no effect
TRHR PAM: allosteric enhancers of human TRH receptor; P34981; hit rate 0.66% among 360,000; TRHR cells, fluo-8 calcium fluorescence, EC20 TRH enhancement; enhancement, % at 2 µM; AID 493056; in the data active means enhancement above about 30%; further: 0% is about no effect
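TRHR-expressing cells loaded with fluo-8 calcium dye were read kinetically (ex 480/em 530) during compound addition, then stimulated with an EC20 of TRH (10 nM final). Enhancement of the Gq-mediated intracellular calcium response was scored.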
The depositor's hits bear a star; · = no result shown; ! = not active in a repeat. Hits are enriched below; roughly 3.6% of the tested compounds scored in any of these assays. Unless noted, no stated cut-off is given here; in the data, active means activation above about 30%; inactive means the rest.

SMILES | TRHR ag | LDHA inh | D1 ag | D1 antagonist | D1 potentiator | TRHR PAM
CCc1ccc(C2(C)SC(NC(C)=O)=NN2C(C)=O)cc1 (stereo not given) | -2.5 | 1.0 | 55.7* | 2.4 | 1.4 | -0.3
CC(C(=O)NCC1CCCO1)n1cccc1C(=O)c1ccccc1 (stereo not given) | -0.5 | -1.7 | 1.5 | -31.5* | -1.9 | 8.8
Cc1ccccc1C(=O)Nc1ccc(N2CCN(C)CC2)nc1 | -0.6 | -6.8 | 1.3 | 7.9 | -4.2 | -3.6
O=C(Nc1cccc(NC(=O)c2ccccc2Cl)c1)c1ccc([N+](=O)[O-])o1 | -0.6 | -1.0 | 6.3 | -46.1* | -9.2 | 1.7
CSc1ccc2c(c1)C(N1CCN(C)CC1)Cc1ccc(F)cc1S2 (stereo not given) | · | 1.9 | · | · | · | ·
O=C(/C=C/c1ccc(C(F)(F)F)cc1)N1CCN(C(=O)C2CC2)CC1 | · | 0.0 | · | · | · | ·
CCCN1CCN(CCCN)CC1 | · | 2.4 | · | · | · | ·
O=C(NCc1noc(-c2ccccc2)n1)c1cc2ccccc2o1 | · | 9.0 | · | · | · | ·
O=S(=O)(Cc1ccc(Cl)cc1)N1CCCC1 | -0.1 | -0.6 | 1.6 | -74.4* | 2.1 | -2.3
CC1SC(=NC(=O)C(C)N2C(=O)c3ccccc3C2=O)NC1=O (stereo not given) | 0.1 | -1.1 | -0.5 | -34.1* | -4.2 | -5.1
O=C1CN(c2nc(-c3ccccc3)c3ccccc3n2)CCN1 | · | -0.3 | · | · | · | ·
O=C(NC1CCCCCC1)c1cc(Cl)nc(Cl)c1 | · | 8.8 | · | · | · | ·
Cc1nc2ccccc2cc1OCc1ccccc1 | 1.2 | 0.1 | 16.8 | -59.0* | -6.7 | 1.2
Cc1ccc(S(=O)(=O)N2CCOCC2)cc1NC(=O)COC(=O)Cn1c(C)csc1=O | -0.2 | -3.1 | 3.0 | -30.6* | -8.1 | 5.0
Cc1nc(C)c(C(=O)Nc2cccc(Cl)c2)o1 | -0.3 | 4.8 | 1.3 | -15.9 | 1.9 | -1.7
CC(CC#N)N1CCN(c2ncccn2)CC1 (stereo not given) | · | 4.1 | · | · | · | ·
O=C(c1ccccc1)c1ccc(O)cc1O | 19.9 | -3.7 | 60.2* | -7.6 | -1.5 | -3.5
Cc1ccc2nc(N3C(=O)CNC3=S)sc2c1 | 0.2 | -10.7 | 5.9 | -7.1 | -5.5 | -6.2
COC(=O)c1sccc1NC(=O)Nc1ccc(C(C)=O)cc1 | 0.0 | -0.3 | -0.6 | -33.3* | 0.1 | -2.0
COc1ccc(NC(=O)N2CCN(c3cc(-c4noc(C)n4)ccc3C)CC2)c(OC)c1 | -0.8 | 5.2 | 2.3 | -14.2 | -3.4 | -5.9
CCOc1ccc(NC(=S)NC(=O)c2c(Cl)c(C)nn2C)c([N+](=O)[O-])c1 | -0.2 | -3.9 | 0.4 | -7.2 | -0.4 | -4.3
O=C(NCC(c1ccco1)N1CCCCC1)c1ccc(S(=O)(=O)Nc2ccccc2)cc1 (stereo not given) | 1.5 | -8.6 | 10.6 | 7.1 | -0.5 | 10.9
Cc1nn(CCCC(=O)Nc2cc(Oc3ccc(F)cc3)cc([N+](=O)[O-])c2)c(C)c1[N+](=O)[O-] | 1.2 | 1.7 | 8.6 | -36.0* | -2.5 | 1.5
Cn1cc(-c2nnnn2-c2cccc(C(F)(F)F)c2)c(C(F)(F)F)n1 | -0.8 | -1.7 | 25.7 | -37.0* | -10.6 | 18.1
CC(C(=O)NCCSCc1cccc(Cl)c1)N(c1ccccc1)S(C)(=O)=O (stereo not given) | -0.4 | 1.1 | 15.6 | -32.2*! | -6.6 | -0.7
SMILES | TRHR ag | LDHA inh | D1 ag | D1 antagonist | D1 potentiator | TRHR PAM
O=C(NCc1ccco1)/C(=C\c1ccccc1)NC(=O)c1ccccc1 | 0.4 | -6.3 | 5.0 | 4.5 | · | 0.8
COC(=O)c1c(C)sc2c1OC(N)=C(C#N)C21C(=O)N(Cc2cccc(F)c2)c2ccccc21 (stereo not given) | · | 19.3 | · | · | · | ·
COc1ccc(-c2sc(Nc3ccccc3)n[n+]2-c2ccc(F)cc2)cc1Br | -0.2 | -10.1 | -0.7 | -4.1 | 4.4 | -2.0
O=S(=O)(c1ccccc1Oc1ccc(Cl)cc1Cl)N1CCCCC1 | -0.8 | -2.2 | 4.9 | -47.1* | -1.1 | -3.6
Cc1cc(C(F)(F)F)c(C#N)c(SCC(=O)Nc2nc3ccccc3s2)n1 | 17.1 | -5.8 | 64.2* | 5.2 | 17.4 | -14.0
S=C(NCCc1ccccc1)Nc1ccccc1Cc1ccccc1 | · | -2.9 | · | · | · | ·
CSCC(=O)Nc1cc(C)on1 | 0.2 | -1.1 | 2.8 | -7.0 | 2.8 | -5.2
